Screens deposited in PubChem by several laboratories.
ALR inh = human ALR oxidase inhibition via reduced H2O2 | P55789 | purified ALR, DTT oxidation, H2O2 HRP-luminol luminescence | inhibition, % (test concentration not listed) | hit rate 3.8% among 290,000;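 active means mean replicate inhibition above about 79%, with every replicate also reaching it, limit read from the data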
Target sequence (P55789 whole entry, looked up): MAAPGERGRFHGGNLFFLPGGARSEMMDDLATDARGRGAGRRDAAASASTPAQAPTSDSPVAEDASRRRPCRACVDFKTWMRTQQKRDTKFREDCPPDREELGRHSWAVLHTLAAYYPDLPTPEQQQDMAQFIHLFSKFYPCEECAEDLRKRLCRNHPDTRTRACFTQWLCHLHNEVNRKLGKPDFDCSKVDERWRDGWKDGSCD
rCAG binder = r(CAG) repeat RNA binding; TO-PRO-1 dye displacement fluorescence; hit rate 1.3% among 370,000; inhibition, % at 3 µM; AID 651821;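 active means inhibition above the plate cutoff, the mean of all test compounds on that plate plus 3 SD, cut at about 35% in these data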;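 further: 0% = DMSO alone and 100% = 100 µM mitoxantrone as full dye displacement; higher means more dye released from RNA so lower well fluorescence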
PHOSPHO1 block = inhibitors of human PHOSPHO1 phosphatase. Q8TCT1. recombinant PHOSPHO1, absorbance phosphatase assay. inhibition, % at 13.3 µM. hit rate 1.1% among 290,000. AID 1565; in the data active means inhibition above about 60%
APOBEC3G inh = APOBEC3G (human) deaminase inhibition; hit rate 0.28% among 330,000; inhibition, % at 20 µM; Q9HC16; AID 493012; recombinant A3G, ssDNA deamination FAM/TAMRA fluorescence;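 active means inhibition of at least 40% at 20 µM, with no more than 30% in the related APOBEC3A deaminase screen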;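 further: plate controls were DMSO wells with A3G for no effect and wells lacking A3G enzyme for full effect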
Target sequence (Q9HC16 whole entry, looked up): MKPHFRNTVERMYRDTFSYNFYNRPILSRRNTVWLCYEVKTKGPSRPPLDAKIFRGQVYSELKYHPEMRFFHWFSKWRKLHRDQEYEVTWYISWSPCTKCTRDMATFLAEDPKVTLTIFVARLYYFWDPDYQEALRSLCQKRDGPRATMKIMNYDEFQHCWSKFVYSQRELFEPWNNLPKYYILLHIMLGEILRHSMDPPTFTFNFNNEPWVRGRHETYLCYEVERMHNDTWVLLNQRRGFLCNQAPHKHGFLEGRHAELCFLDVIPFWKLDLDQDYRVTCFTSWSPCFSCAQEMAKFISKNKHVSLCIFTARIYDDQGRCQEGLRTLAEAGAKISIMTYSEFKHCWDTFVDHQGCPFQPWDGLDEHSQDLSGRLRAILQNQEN
A3A deaminase = inhibitors of human APOBEC3A DNA deaminase; P31941; recombinant A3A, FAM/TAMRA ssDNA deamination fluorescence; inhibition, % at 20 µM; hit rate 0.41% among 330,000; AID 493011;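 active means at least 40% inhibition at 20 µM here, with at most 30% in a related deaminase screen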;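 further: plate controls were A3A with DMSO for no effect and wells lacking A3A enzyme for full effect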
aDG glyco act = alpha-DG glycosylation activation. hit rate 0.22% among 360,000. activation, % at 10 µM. AID 624168. Pro5-aDG cells, alpha-DG glycosylation AlphaScreen (IIH6); 0% Pro5, 100% B10-LARGE cell signal;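 active means activation of at least 8% versus controls, or a plate z-score of at least 8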;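 further: Pro5 are CHO cells carrying HIG-tagged alpha-DG that lacks glycosylation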
Numbers without * were called inactive; x = no result shown. Sampled rows, rich in hits. Any-hit rate of the full collection: about 5.4%.

SMILES	ALR inh	rCAG binder	PHOSPHO1 block	APOBEC3G inh	A3A deaminase	aDG glyco act
O=C(NCCCN1CCN(c2ccccc2F)CC1)C1CCCN(S(=O)(=O)c2cnc[nH]2)C1 (configuration not stated)	x	-1	-9	-4	0	0
Cc1cc(-c2ccccc2)nc2[nH]n(-c3ccccc3)c(=O)c12	99*	6	17	-4	2	0
CC(C)(C)CSc1nnc(-c2cccnc2)n1Cc1ccccc1	x	-2	x	x	x	x
COc1ccc(NC(=O)C2Cc3cccc(OC)c3O/C2=N\O)cc1 (configuration not stated)	-4	-1	x	-2	2	0
COC(=O)[C@]12C[C@H](CC(=O)NCC3CCCCC3)C(=O)N(Cc3ccc4c(c3)OCO4)C1=C[C@H](C(C)(C)C)O[C@@H]2C	x	1	x	x	x	x
CN(C)c1ccccc1C(=O)N1CCCC(Nc2ccc(F)cc2)C1 (configuration not stated)	99*	-4	29	6	-1	0
C=CCNC(=O)c1cc2cc(Cl)ccc2nc1N	x	3	x	x	x	0
COc1ccc(S(=O)(=O)N2CCN(C(=S)Nc3ccc(S(N)(=O)=O)cc3)CC2)cc1	2	10	23	2	2	0
Cc1ccc(NC(=O)NC2CCN(S(=O)(=O)c3ccc(F)cc3)CC2)cc1	0	-2	9	2	3	0
O=C(CSc1ncnc2nc[nH]c12)c1ccccc1	2	5	22	-4	-2	0
c1ccc(CSC2=NCCS2)cc1	2	-1	-17	-7	-6	0
O=C(Nc1ccccc1N1CCCC1)c1ccc(N2CCCC2=O)cc1	99*	-1	x	12	1	0
COc1ccc(OC)c(CCNC(=O)C(C)n2nc(C)c3c(C)n(-c4ccccc4)nc3c2=O)c1 (configuration not stated)	-3	-8	70*	4	0	0
Cc1ccccc1NCc1ccccc1O	100*	3	18	-1	0	0
CCCCN1CCN(C(=O)Cn2c(=O)c3ccccc3n(CC)c2=O)CC1	x	1	x	x	x	x
COc1cc(-c2nc(-c3ccccc3)c(-c3cccs3)[nH]2)cc(OC)c1O	98*	11	15	-8	-4	0
CCn1cc(/C=C(\NC(=O)c2cc(OC)c(OC)c(OC)c2)C(=O)NCCN2CCOCC2)c2ccccc21	1	-4	29	-3	-7	0
Cc1ccccc1OCC(=O)N(Cc1cccs1)C1CCS(=O)(=O)C1 (configuration not stated)	97*	-6	-7	-4	1	0
CC1CCCCN1S(=O)(=O)c1ccc(C(=O)Nc2nnc(-c3ccncc3)o2)cc1 (configuration not stated)	81*	14	13	-5	-2	0
CCN(CC)CCCn1c2c(c(SCC(=O)Nc3ccccc3Cl)nc1=O)CCC2	98*	-4	x	-6	-1	0
CCOc1ccc(CSC2=NCCN2)cc1[N+](=O)[O-]	99*	2	0	-6	-1	0
S=C(Nc1cccc2ccccc12)N1CCN(c2ncccn2)CC1	-28	4	88*	11	-5	0
S=C(NCCCN1CCOCC1)Nc1ccc(Nc2ccccc2)cc1	99*	-4	-18	-4	-1	0
Cc1ccc(SCC(=O)N2CCN(c3ccccn3)CC2)cc1	1	-9	12	0	5	0
Cc1cccc(-c2cccc(NC(=O)C3CCCN(Cc4cccnc4)C3)c2)c1 (configuration not stated)	-11	-4	61*	-4	-3	0
SMILES	ALR inh	rCAG binder	PHOSPHO1 block	APOBEC3G inh	A3A deaminase	aDG glyco act
CCOC(=O)[C@]12CCCCC/C=C\1N(Cc1ccc(OC)cc1)C(=O)[C@H]2CC(=O)NCCC(C)C	x	-1	x	x	x	x
Cc1ccc2nc(N3C(=O)C(O)=C(C(=O)c4ccco4)C3c3cccs3)sc2c1 (configuration not stated)	-1	31	86*	-2	-3	0
O=C(NNC(=S)NC(=O)c1ccccc1)c1ccc([N+](=O)[O-])cc1	99*	6	-76	7	1	0
COC(=O)c1ccccc1N=Nc1c(N)n[nH]c1N	91*	2	2	-6	0	0
O=C1c2ccccc2C(=O)N1c1ccccc1	x	-2	x	x	x	4
O=C(Cc1ccc(S(=O)(=O)N2CCOCC2)s1)Nc1ccc2c(c1)CCC2	0	7	-1	-4	-3	0
COc1ccccc1-c1cccc2[nH]c3c(c12)CCN1C(=O)[C@H]2[C@H](C)ON(C)[C@H]2C[C@@H]31	x	9	x	x	x	x
O=C(Nc1ncnc2sc3c(c12)CCCCC3)c1ccco1	97*	2	-7	1	4	0
CS(=O)(=O)Oc1ccc(/C=C2\C(=N)N3N=C(CC(=O)N4CCOCC4)SC3=NC2=O)cc1Cl	82*	9	22	1	2	0
Cc1nc(C)c(-c2csc(Nc3ccc(O)cc3C)n2)s1	99*	-3	14	-8	-8	0
Cc1sc(NC(=O)CSc2nc(O)cc(=O)[nH]2)nc1-c1ccccc1	99*	32	23	-3	2	0
CC(C)C[C@H]1COc2c(Cl)cccc2S(=O)(=O)N1Cc1cccc(Cl)c1	x	7	x	x	x	x
CCCSc1nc(N)c2c3c(sc2n1)CN(C)CC3	-102	x	17	-4	-5	0
CCOC(=O)C1=C(SCC(=O)Nc2ccccc2)NC(=O)C(C#N)C12CCCCC2 (configuration not stated)	89*	0	-8	0	3	0
Cc1cc(C(=O)N2CCN(c3ccccc3O)CC2)c(C)o1	98*	1	x	-13	-6	0
COC(=O)c1cc(-c2ccccc2)c(=O)n2c1CCC2	x	0	x	x	x	x
COc1cc(-c2nc3cnccn3c2NC(C)(C)CC(C)(C)C)ccc1O	99*	-5	8	-6	-4	0
CCOc1ccc(-n2c(SC/C=C/c3ccccc3)nnc2-c2ccco2)cc1	x	2	x	x	x	x
CCCn1c(=N)n(CC(=O)c2ccc([N+](=O)[O-])cc2)c2ccccc21	-48	6	-35	-1	2	1
CC(C)(C)NC(=O)C(Cc1ccccc1)NS(=O)(=O)c1ccc2c(c1)CCC(=O)N2 (configuration not stated)	98*	0	6	-4	2	0
C=CCn1c(SCc2nc3ccccc3[nH]2)nnc1-c1cccc(OC)c1	-5	-2	71*	-6	2	0
O=C(O)/C=C/C(=O)Nc1ccc(Cl)c(C(=O)O)c1	-3	1	-1	-3	1	0
CCn1c(-c2ccco2)n[nH]c1=S	73	-3	41	29	-3	0
Cc1cc(C(=O)O[C@@H]2CCC[C@]3(C(=O)N(Cc4ccccc4)c4ccccc43)[C@H]2NC(=O)CCc2ccccc2)no1	x	7	x	x	x	x
CCCCCC#CCC#CCC#CCC#CCCCC(=O)O	x	x	79*	90	98	x
